# Results reported in the supplement of paper PMC10037445.
# Over roughly 2,900 compounds, “NF-kB SEAP reporter activity, fold change vs agonist alone” has its median near 0.99; the highest 2% begin near 2.6. What follows is part of a selection rich in the highest values, with near analogues and random picks from the rest.
# Legend:
# [1] = system: RAW-Dual; assay: NF-kB SEAP reporter activity, fold change vs agonist alone; higher = enhanced NF-kB activity
# Method in brief: (§1)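 Reporter activity is given as fold change relative to agonist-alone wells. To measure it, 50 nL of library stock was pin-tooled onto RAW-Dual macrophages (50,000 cells/well, DMEM, 384-well plates), a PRR agonist followed 1 h later, and cells stayed at 37 °C, 5% CO2. Twenty hours on, supernatant was assayed for IRF (QuantiLuc luminescence) and NF-κB (QuantiBlue, 620 nm absorbance), and wells under 70% of agonist-control IncuCyte confluency in both mask sets were marked cytotoxic.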
# [2] = system: RAW-Dual; assay: NF-kB SEAP reporter activity, fold change vs agonist alone; cytotoxicity flag (confluency mask): not cytotoxic; higher = enhanced NF-kB activity
# Method in brief: as §1
# [3] = system: RAW-Dual; assay: NF-kB SEAP reporter activity, fold change vs agonist alone; cytotoxicity flag (confluency mask): cytotoxic (confluency <70% of control); higher = enhanced NF-kB activity
# Method in brief: as §1
# [4] = library stock concentration (final ~1000-fold dilution): 10 mM, cytotoxicity flag (confluency mask): not cytotoxic, agonist: Imiquimod (TLR7) […]
# [5] = library stock concentration (final ~1000-fold dilution): 10 mM, cytotoxicity flag (confluency mask): not cytotoxic, agonist: MPLA (TLR4) […]
# [6] = agonist: ODN 1826 (TLR9) 0.5 ug/mL
# [7] = agonist: Pam2CSK4 (TLR2/6) 0.1 ug/mL
# [8] = agonist: Pam3CSK4 (TLR2/1) 0.1 ug/mL
# [9] = library stock concentration (final ~1000-fold dilution): 10 mM, cytotoxicity flag (confluency mask): cytotoxic (confluency <70% of control), agonist: Imiquimod (TLR7) […]
# [10] = library stock concentration (final ~1000-fold dilution): 10 mM, cytotoxicity flag (confluency mask): cytotoxic (confluency <70% of control), agonist: MPLA (TLR4) […]
smiles,measurement,setting,value
O=c1[nH]c(=S)[nH]c2nc(-c3ccccc3)c(-c3ccccc3)nc12,NF-kB SEAP reporter activity,[1]; [4],0.796
same,NF-kB SEAP reporter activity,[1]; [5],0.977
O=c1[nH]c(=S)[nH]c2nc(-c3ccccc3)c(-c3ccccc3)nc12 (library stock concentration (final ~1000-fold dilution): 10 mM),NF-kB SEAP reporter activity,[2]; agonist: LPS (TLR4) 0.1 ug/mL,0.947
same,NF-kB SEAP reporter activity,[2]; [6],0.854
same,NF-kB SEAP reporter activity,[2]; [7],0.938
same,NF-kB SEAP reporter activity,[2]; [8],0.926
Br.CCCc1cc(-c2nc(-c3ccc(C)cc3)cs2)ccn1 (library stock concentration (final ~1000-fold dilution): 10 mM),NF-kB SEAP reporter activity,[3]; agonist: LPS (TLR4) 0.1 ug/mL,1.54
same,NF-kB SEAP reporter activity,[3]; [6],1.04
same,NF-kB SEAP reporter activity,[3]; [7],1.07
same,NF-kB SEAP reporter activity,[3]; [8],0.895
Br.CCCc1cc(-c2nc(-c3ccc(C)cc3)cs2)ccn1,NF-kB SEAP reporter activity,[1]; [9],1.1
same,NF-kB SEAP reporter activity,[1]; [10],1.37
Cc1cccc(CN2CCN(C(c3ccccc3)c3ccc(Cl)cc3)CC2)c1.Cl.Cl (stereo not drawn),NF-kB SEAP reporter activity,"[1]; library stock concentration (final ~1000-fold dilution): 2 mM, cytotoxicity flag (confluency mask): not cytotoxic, agonist: Imiquimod (TLR7) […]",0.843
same,NF-kB SEAP reporter activity,"[1]; library stock concentration (final ~1000-fold dilution): 2 mM, cytotoxicity flag (confluency mask): not cytotoxic, agonist: MPLA (TLR4) […]",1.15
Cc1cccc(CN2CCN(C(c3ccccc3)c3ccc(Cl)cc3)CC2)c1.Cl.Cl (stereo not drawn) (library stock concentration (final ~1000-fold dilution): 2 mM),NF-kB SEAP reporter activity,[2]; agonist: LPS (TLR4) 0.1 ug/mL,1.51
same,NF-kB SEAP reporter activity,[2]; [6],0.87
same,NF-kB SEAP reporter activity,[2]; [7],0.931
same,NF-kB SEAP reporter activity,[2]; [8],0.984
Brc1ccc(C2CN3CCSC3=N2)cc1.O=C(O)C(=O)O (stereo not drawn) (library stock concentration (final ~1000-fold dilution): 10 mM),NF-kB SEAP reporter activity,[2]; agonist: LPS (TLR4) 0.1 ug/mL,1.48
same,NF-kB SEAP reporter activity,[2]; [6],0.888
same,NF-kB SEAP reporter activity,[2]; [7],0.956
same,NF-kB SEAP reporter activity,[2]; [8],1.01
Brc1ccc(C2CN3CCSC3=N2)cc1.O=C(O)C(=O)O (stereo not drawn),NF-kB SEAP reporter activity,[1]; [4],0.948
same,NF-kB SEAP reporter activity,[1]; [5],1.01
CC(=N)NCc1cccc(CN)c1.Cl.Cl (library stock concentration (final ~1000-fold dilution): 10 mM),NF-kB SEAP reporter activity,[2]; agonist: LPS (TLR4) 0.1 ug/mL,0.956
same,NF-kB SEAP reporter activity,[2]; [6],1.03
same,NF-kB SEAP reporter activity,[2]; [7],1.02
same,NF-kB SEAP reporter activity,[2]; [8],0.859
CC(=N)NCc1cccc(CN)c1.Cl.Cl,NF-kB SEAP reporter activity,[1]; [4],1.08
same,NF-kB SEAP reporter activity,[1]; [5],1.03
CNC1CCC(c2ccc(Cl)c(Cl)c2)c2ccccc21.Cl (stereo not drawn) (library stock concentration (final ~1000-fold dilution): 10 mM),NF-kB SEAP reporter activity,[3]; agonist: LPS (TLR4) 0.1 ug/mL,0.879
same,NF-kB SEAP reporter activity,[3]; [6],0.405
same,NF-kB SEAP reporter activity,[3]; [7],0.42
same,NF-kB SEAP reporter activity,[3]; [8],0.484
CNC1CCC(c2ccc(Cl)c(Cl)c2)c2ccccc21.Cl (stereo not drawn),NF-kB SEAP reporter activity,[1]; [9],1.64
same,NF-kB SEAP reporter activity,[1]; [10],1.56
CC(C)(C)c1ccc(Cn2nc(-c3ccc(Cl)cc3)cc2C(=O)NO)cc1,NF-kB SEAP reporter activity,[1]; [4],1.47
same,NF-kB SEAP reporter activity,[1]; [5],1.5
CC(C)(C)c1ccc(Cn2nc(-c3ccc(Cl)cc3)cc2C(=O)NO)cc1 (library stock concentration (final ~1000-fold dilution): 10 mM),NF-kB SEAP reporter activity,[2]; agonist: LPS (TLR4) 0.1 ug/mL,1.32
same,NF-kB SEAP reporter activity,[2]; [6],1.24
same,NF-kB SEAP reporter activity,[2]; [7],0.824
same,NF-kB SEAP reporter activity,[2]; [8],0.964
COC1/C=C/OC2(C)Oc3c(C)c(O)c4c(O)c(c(/C=N/N5CCN(C)CC5)c(O)c4c3C2=O)NC(=O)/C(C)=C/C=C/C(C)C(O)C(C)C(O)C(C)C(OC(C)=O)C1C (stereo not drawn),NF-kB SEAP reporter activity,[1]; [4],0.886
same,NF-kB SEAP reporter activity,[1]; [5],0.877
COC1/C=C/OC2(C)Oc3c(C)c(O)c4c(O)c(c(/C=N/N5CCN(C)CC5)c(O)c4c3C2=O)NC(=O)/C(C)=C/C=C/C(C)C(O)C(C)C(O)C(C)C(OC(C)=O)C1C (stereo not drawn) (library stock concentration (final ~1000-fold dilution): 10 mM),NF-kB SEAP reporter activity,[2]; agonist: LPS (TLR4) 0.1 ug/mL,0.987
same,NF-kB SEAP reporter activity,[2]; [6],0.979
same,NF-kB SEAP reporter activity,[2]; [7],0.906
same,NF-kB SEAP reporter activity,[2]; [8],0.892
